{"source": "the supplement of paper PMC6279402", "tested_on": "A549", "test": "relative viability (normalised to negative control = 1, bortezomib = 0) (fraction); higher = less cytotoxic", "details": "inflammatory serum-free RHB-A with cytokines + LPS, 5 d + 24 h CellTiter-Blue", "key": {"[1]": {"details": "compound 30 nM, GSK126 pretreatment: 5 uM GSK126"}, "[2]": {"details": "compound 30 nM, GSK126 pretreatment: none (vehicle)"}, "[3]": {"details": "compound 300 nM, GSK126 pretreatment: 5 uM GSK126"}, "[4]": {"details": "compound 300 nM, GSK126 pretreatment: none (vehicle)"}}, "note": "Counter-ions that a name gives are not always drawn. ± gives the standard deviation of the averaged measurements.", "data": [{"smiles": "CNC(=O)c1ccccc1Sc1ccc2c(/C=C/c3ccccn3)n[nH]c2c1", "values": [{"measurement": "relative viability", "setting": "[1]", "value": "0.898 ± 0.013"}, {"measurement": "relative viability", "setting": "[2]", "value": "0.875 ± 0.039"}, {"measurement": "relative viability", "setting": "[3]", "value": "0.835 ± 0.13"}, {"measurement": "relative viability", "setting": "[4]", "value": "0.891 ± 0.063"}]}, {"smiles": "OC[C@H]1O[C@@H](n2cnc3c2N=CNC[C@H]3O)C[C@@H]1O", "note": "[Pentostatin]", "values": [{"measurement": "relative viability", "setting": "[1]", "value": "0.908 ± 0.068"}, {"measurement": "relative viability", "setting": "[2]", "value": "0.918 ± 0.062"}, {"measurement": "relative viability", "setting": "[3]", "value": "0.931 ± 0.076"}, {"measurement": "relative viability", "setting": "[4]", "value": "0.914 ± 0.056"}]}, {"smiles": "N#Cc1ccc(C(c2ccc(C#N)cc2)n2cncn2)cc1", "note": "[Letrozole]", "values": [{"measurement": "relative viability", "setting": "[1]", "value": "0.756 ± 0.011"}, {"measurement": "relative viability", "setting": "[2]", "value": "0.7993 ± 0.0055"}, {"measurement": "relative viability", "setting": "[3]", "value": "0.832 ± 0.063"}, {"measurement": "relative viability", "setting": "[4]", "value": "0.932 ± 0.037"}]}, {"smiles": "Cc1ccc(Nc2nccc(N(C)c3ccc4c(C)n(C)nc4c3)n2)cc1S(N)(=O)=O", "note": "[Pazopanib Hydrochloride]", "values": [{"measurement": "relative viability", "setting": "[1]", "value": "0.972 ± 0.12"}, {"measurement": "relative viability", "setting": "[2]", "value": "0.935 ± 0.081"}, {"measurement": "relative viability", "setting": "[3]", "value": "1.11 ± 0.096"}, {"measurement": "relative viability", "setting": "[4]", "value": "1.09 ± 0.12"}]}, {"smiles": "CNC(=O)c1cc(Oc2ccc(NC(=O)Nc3ccc(Cl)c(C(F)(F)F)c3)cc2)ccn1", "note": "[Sorafenib tosylate; Sorafenib; Sorafenib Tosylate]", "values": [{"measurement": "relative viability", "setting": "[1]", "value": "1.12 ± 0.089"}, {"measurement": "relative viability", "setting": "[2]", "value": "1.04 ± 0.039"}, {"measurement": "relative viability", "setting": "[3]", "value": "1.12 ± 0.18"}, {"measurement": "relative viability", "setting": "[4]", "value": "1.1 ± 0.1"}]}, {"smiles": "CS(=O)(=O)N1CCN(Cc2cc3nc(-c4cccc5[nH]ncc45)nc(N4CCOCC4)c3s2)CC1", "values": [{"measurement": "relative viability", "setting": "[1]", "value": "0.716 ± 0.093"}, {"measurement": "relative viability", "setting": "[2]", "value": "0.719 ± 0.062"}, {"measurement": "relative viability", "setting": "[3]", "value": "0.339 ± 0.066"}, {"measurement": "relative viability", "setting": "[4]", "value": "0.411 ± 0.017"}]}, {"smiles": "CO[C@H]1C[C@@H]2CC[C@@H](C)[C@@](O)(O2)C(=O)C(=O)N2CCCC[C@H]2C(=O)O[C@H]([C@H](C)C[C@@H]2CC[C@@H](O)[C@H](OC)C2)CC(=O)[C@H](C)/C=C(\\C)[C@@H](O)[C@@H](OC)C(=O)[C@H](C)C[C@H](C)/C=C/C=C/C=C/1C", "note": "[Sirolimus; RAPAMYCIN; Rapamycin(Sirolimus); Rapamycin]", "values": [{"measurement": "relative viability", "setting": "[1]", "value": "0.576 ± 0.08"}, {"measurement": "relative viability", "setting": "[2]", "value": "0.588 ± 0.064"}, {"measurement": "relative viability", "setting": "[3]", "value": "0.552 ± 0.066"}, {"measurement": "relative viability", "setting": "[4]", "value": "0.558 ± 0.07"}]}, {"smiles": "COc1ccc(-c2ccc3c(N4CCOCC4)nc(N4C[C@@H](C)O[C@@H](C)C4)nc3n2)cc1CO", "values": [{"measurement": "relative viability", "setting": "[1]", "value": "0.708 ± 0.013"}, {"measurement": "relative viability", "setting": "[2]", "value": "0.745 ± 0.027"}, {"measurement": "relative viability", "setting": "[3]", "value": "0.428 ± 0.052"}, {"measurement": "relative viability", "setting": "[4]", "value": "0.515 ± 0.086"}]}, {"smiles": "O=C(Nc1c[nH]nc1-c1nc2ccc(CN3CCOCC3)cc2[nH]1)NC1CC1", "values": [{"measurement": "relative viability", "setting": "[1]", "value": "0.71 ± 0.039"}, {"measurement": "relative viability", "setting": "[2]", "value": "0.663 ± 0.021"}, {"measurement": "relative viability", "setting": "[3]", "value": "0.336 ± 0.034"}, {"measurement": "relative viability", "setting": "[4]", "value": "0.279 ± 0.077"}]}, {"smiles": "CNC(=O)CN1CCC(Oc2cc3c(Nc4cccc(Cl)c4F)ncnc3cc2OC)CC1", "values": [{"measurement": "relative viability", "setting": "[1]", "value": "0.536 ± 0.14"}, {"measurement": "relative viability", "setting": "[2]", "value": "0.525 ± 0.058"}, {"measurement": "relative viability", "setting": "[3]", "value": "0.346 ± 0.075"}, {"measurement": "relative viability", "setting": "[4]", "value": "0.375 ± 0.024"}]}, {"smiles": "CCCS(=O)(=O)Nc1ccc(F)c(C(=O)c2c[nH]c3ncc(Cl)cc23)c1F", "values": [{"measurement": "relative viability", "setting": "[1]", "value": "0.771 ± 0.062"}, {"measurement": "relative viability", "setting": "[2]", "value": "0.725 ± 0.028"}, {"measurement": "relative viability", "setting": "[3]", "value": "0.851 ± 0.19"}, {"measurement": "relative viability", "setting": "[4]", "value": "1.02 ± 0.074"}]}, {"smiles": "CO[C@H](C(=O)[C@@H](O)[C@@H](C)O)[C@@H]1Cc2cc3cc(O[C@H]4C[C@@H](O[C@H]5C[C@@H](O)[C@H](O)[C@@H](C)O5)[C@H](O)[C@@H](C)O4)c(C)c(O)c3c(O)c2C(=O)[C@H]1O[C@H]1C[C@@H](O[C@H]2C[C@@H](O[C@H]3C[C@](C)(O)[C@H](O)[C@@H](C)O3)[C@@H](O)[C@@H](C)O2)[C@H](O)[C@@H](C)O1", "note": "[Plicamycin]", "values": [{"measurement": "relative viability", "setting": "[1]", "value": "0.1 ± 0.012"}, {"measurement": "relative viability", "setting": "[2]", "value": "0.183 ± 0.058"}, {"measurement": "relative viability", "setting": "[3]", "value": "0.00825 ± 0.00088"}, {"measurement": "relative viability", "setting": "[4]", "value": "0.0263 ± 0.0054"}]}, {"smiles": "NC1(Cc2ccc(Cl)cc2)CCN(c2ncnc3[nH]ccc23)CC1", "values": [{"measurement": "relative viability", "setting": "[1]", "value": "0.832 ± 0.029"}, {"measurement": "relative viability", "setting": "[2]", "value": "0.844 ± 0.05"}, {"measurement": "relative viability", "setting": "[3]", "value": "0.839 ± 0.1"}, {"measurement": "relative viability", "setting": "[4]", "value": "0.875 ± 0.023"}]}, {"smiles": "COc1ncc(-c2ccc3nccc(-c4ccnnc4)c3c2)cc1NS(=O)(=O)c1ccc(F)cc1F", "values": [{"measurement": "relative viability", "setting": "[1]", "value": "0.0446 ± 0.01"}, {"measurement": "relative viability", "setting": "[2]", "value": "0.0459 ± 0.0045"}, {"measurement": "relative viability", "setting": "[3]", "value": "0.00279 ± 0.0028"}, {"measurement": "relative viability", "setting": "[4]", "value": "0.00434 ± 0.0032"}]}, {"smiles": "O=C(NOC[C@H](O)CO)c1ccc(F)c(F)c1Nc1ccc(I)cc1F", "values": [{"measurement": "relative viability", "setting": "[1]", "value": "0.213 ± 0.035"}, {"measurement": "relative viability", "setting": "[2]", "value": "0.291 ± 0.011"}, {"measurement": "relative viability", "setting": "[3]", "value": "0.108 ± 0.017"}, {"measurement": "relative viability", "setting": "[4]", "value": "0.112 ± 0.0091"}]}, {"smiles": "Cc1ccc(-c2cc(C(F)(F)F)nn2-c2ccc(S(N)(=O)=O)cc2)cc1", "note": "[Celecoxib]", "values": [{"measurement": "relative viability", "setting": "[1]", "value": "0.842 ± 0.065"}, {"measurement": "relative viability", "setting": "[2]", "value": "0.787 ± 0.09"}, {"measurement": "relative viability", "setting": "[3]", "value": "0.783 ± 0.13"}, {"measurement": "relative viability", "setting": "[4]", "value": "0.908 ± 0.14"}]}, {"smiles": "CCS(=O)(=O)Nc1ccc2[nH]c(O)c(C(=Nc3ccc(CN4CCCCC4)cc3)c3ccccc3)c2c1", "note": "[Hesperadin]", "values": [{"measurement": "relative viability", "setting": "[1]", "value": "0.652 ± 0.13"}, {"measurement": "relative viability", "setting": "[2]", "value": "0.598 ± 0.063"}, {"measurement": "relative viability", "setting": "[3]", "value": "0.336 ± 0.019"}, {"measurement": "relative viability", "setting": "[4]", "value": "0.331 ± 0.022"}]}, {"smiles": "Cn1cnc2c(F)c(Nc3ccc(Br)cc3Cl)c(C(=O)NOCCO)cc21", "note": "[AZD6244(Selumetinib)]", "values": [{"measurement": "relative viability", "setting": "[1]", "value": "0.401 ± 0.0087"}, {"measurement": "relative viability", "setting": "[2]", "value": "0.592 ± 0.045"}, {"measurement": "relative viability", "setting": "[3]", "value": "0.203 ± 0.028"}, {"measurement": "relative viability", "setting": "[4]", "value": "0.34 ± 0.022"}]}, {"smiles": "O=P(O)(O)C(O)(Cn1ccnc1)P(=O)(O)O", "note": "[Zoledronic acid; Zolendronic acid]", "values": [{"measurement": "relative viability", "setting": "[1]", "value": "0.936 ± 0.023"}, {"measurement": "relative viability", "setting": "[2]", "value": "0.924 ± 0.15"}, {"measurement": "relative viability", "setting": "[3]", "value": "1.09 ± 0.12"}, {"measurement": "relative viability", "setting": "[4]", "value": "1.08 ± 0.051"}]}, {"smiles": "O=C(NOCC1CC1)c1ccc(F)c(F)c1Nc1ccc(I)cc1Cl", "values": [{"measurement": "relative viability", "setting": "[1]", "value": "0.441 ± 0.038"}, {"measurement": "relative viability", "setting": "[2]", "value": "0.55 ± 0.088"}, {"measurement": "relative viability", "setting": "[3]", "value": "0.256 ± 0.014"}, {"measurement": "relative viability", "setting": "[4]", "value": "0.312 ± 0.033"}]}, {"smiles": "CC(=O)Nc1cccc(-n2c(=O)n(C3CC3)c(=O)c3c(Nc4ccc(I)cc4F)n(C)c(=O)c(C)c32)c1", "values": [{"measurement": "relative viability", "setting": "[1]", "value": "0.144 ± 0.01"}, {"measurement": "relative viability", "setting": "[2]", "value": "0.171 ± 0.011"}, {"measurement": "relative viability", "setting": "[3]", "value": "0.0602 ± 0.013"}, {"measurement": "relative viability", "setting": "[4]", "value": "0.0354 ± 0.0045"}]}, {"smiles": "O=C1NC(=O)/C(=C/c2ccc(-c3ccc(F)cc3O)o2)S1", "values": [{"measurement": "relative viability", "setting": "[1]", "value": "0.977 ± 0.15"}, {"measurement": "relative viability", "setting": "[2]", "value": "0.857 ± 0.062"}, {"measurement": "relative viability", "setting": "[3]", "value": "0.744 ± 0.082"}, {"measurement": "relative viability", "setting": "[4]", "value": "0.839 ± 0.1"}]}]}
